From PubChem BioAssay
Tau FP inhib: tau fibrillization inhibition (FP) | K18 P301L tau heparin fibrillization, Alexa594 FP, 6 h | actives 0.39% (n = 280,000) | Potency, µM (series often up to 57.7 µM), without a hit: top-dose activity, negative = inhibition, usual class: inhibitors; also: potency is read from the fitted curve at half-maximal effect; nearly all actives have a fitted effect of over 55% in size
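FP of Alexa 594-tau after heparin (20 uM) induction. Substrate: human K18 P301L, 15 uM unlabeled, 0.24 uM labeled. Buffer 100 mM sodium acetate pH 7. 6 hr, 37 C.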
TRb SRC2 PPI: TRbeta-SRC2 interaction inhibition; P10828; Potency, µM (titrated, usually from 106 µM), without a hit: at the top dose activity change, negative = inhibition, most hits filed as inhibitors; AID 1469; actives 0.065% (n = 280,000); TRbeta-SRC2 peptide binding, fluorescence polarization; receptor liganded with 1 µM T3;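 also: potency is read from the fitted curve at half-maximal effect; plate controls were bound peptide for no effect and peptide without receptor for full effect; nearly all actives have a fitted effect of over 50% in size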
Target sequence (P10828 whole entry, looked up): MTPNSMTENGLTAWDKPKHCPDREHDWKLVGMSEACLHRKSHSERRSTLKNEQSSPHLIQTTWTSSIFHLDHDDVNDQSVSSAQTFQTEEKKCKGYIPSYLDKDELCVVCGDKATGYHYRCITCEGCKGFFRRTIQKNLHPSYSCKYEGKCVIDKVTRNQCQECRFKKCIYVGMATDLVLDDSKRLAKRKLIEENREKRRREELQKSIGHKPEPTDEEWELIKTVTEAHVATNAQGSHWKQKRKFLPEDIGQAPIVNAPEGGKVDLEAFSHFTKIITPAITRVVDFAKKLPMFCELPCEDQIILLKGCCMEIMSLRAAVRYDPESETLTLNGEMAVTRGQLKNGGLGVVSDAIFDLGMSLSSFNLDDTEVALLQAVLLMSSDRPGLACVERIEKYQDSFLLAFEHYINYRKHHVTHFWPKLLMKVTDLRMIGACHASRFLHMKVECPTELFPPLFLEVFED
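Fluorescence polarization of 20 nM Texas Red SRC2 peptide (20-aa NR interaction domain) bound to 0.6 uM human TRb ligand-binding domain, with 1 uM T3, after 5 hr at ambient temperature; inhibition seen as decreased polarization.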
TexasRed fluor: counter-screen for TRb-SRC2 inhibitors: fluorescence interference. TRb/SRC2 Texas Red total fluorescence interference. Potency, µM (titrated, usually from 106 µM), for the others: top-dose fluorescence change, negative = quenching. actives 0.29% (n = 280,000). AID 1479; active = well fitted curve in either direction with a large enough effect; inconclusive = small, poorly fitted or top-dose-only effect; also: potency is read from the fitted curve at half-maximal effect
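Flags fluorescent or light-absorbing compounds by total fluorescence, S + 2P, at 555 nm excitation and 632 nm emission. Mixture: 20 nM Texas Red SRC2 peptide, 0.6 uM human TRb LBD, 1 uM T3, 5% DMSO; compound exposure 5 h at ambient temperature.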
Tau fluor counter: counter-screen for tau fibril formation inhibitors | Potency, µM (top dose mostly 57.7 µM), without a hit: top-dose activity change, negative = decrease | actives 0.93% (n = 280,000) | AID 1463 | tau K18 P301L Alexa594 fluorescence, heparin fibrillization; also: potency is read from the fitted curve at half-maximal effect; nearly all actives have a fitted effect of over 55% in size
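Human tau K18 P301L (15 uM unlabeled, 0.24 uM Alexa 594-labeled) in 100 mM sodium acetate pH 7 with 20 uM heparin, 6 hr at 37 C. ThT 30 uM added, 1 hr ambient; Alexa 594 FP and total fluorescence read at 555/632 nm.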
Tau fibril ThT: tau fibrillization inhibition (ThT binding) | actives 2.1% (n = 270,000) | Potency, µM (top dose mostly 57.4 µM), for the others: top-dose activity, negative = inhibition, actives largely listed as inhibitors | recombinant tau K18 P301L (four-repeat tau fragment), heparin-induced fibrillization, ThT fluorescence | P10636; also: potency is read from the fitted curve at half-maximal effect; nearly all actives have a fitted effect of over 55% in size
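Aggregation was driven by heparin (20 uM final) acting on recombinant tau […] bearing P301L in 100 mM sodium acetate pH 7; fibrils were detected with Thioflavin T.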
PNC assembly inh: perinucleolar compartment assembly inhibition | actives 3.1% (n = 140,000) | AID 2417 | activity change (PNC), negative = inhibition, % at 10 µM | PC3M PTB-GFP, PNC prevalence imaging, 16 h; stronger effect = lower value;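 active = readout at or below -70, meaning at least 70% loss of cells showing the perinucleolar compartment, a nuclear body marking cancer cells; inconclusive = readout between -30 and a set limit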;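 also: plate controls were DMSO wells for no effect and camptothecin positive control wells for full effect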
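Read-out is percentage of cells bearing a perinucleolar compartment, from automated 20x imaging of fixed, Hoechst-stained PC3M PTB-GFP cells. Cells were seeded 4 h, then exposed 16 h to compound (23 nl of library stock) in duplicate plates.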
An asterisk follows results filed as active; ? = inconclusive; . = not tested or not shown; [ ] = dose if it differs, or a comment. Sampled rows, rich in hits. Any-hit rate of the full collection: about 4.6%. Unless noted, calls follow the shape of the dose curve; as a rule, active = well fitted curve in the direction sought with a large enough effect; inconclusive = small, poorly fitted or top-dose-only effect, or another doubt; inactive = no such curve, though single readings can be large; an effect the other way counts as inactive or inconclusive. Unless noted, % is scaled to controls: 0 for no effect and ±100 for the full control effect.

SMILES	Tau FP inhib	TRb SRC2 PPI	TexasRed fluor	Tau fluor counter	Tau fibril ThT	PNC assembly inh
CCn1c(SCC(=O)Nc2ccc3c(c2)c2ccccc2n3CC)nnc1-c1ccco1	-7%	-8%	0%	-5%	-9%	23
O=c1[nH]nc(CNc2ccc(C(F)(F)F)cc2)c2ccccc12	1%	-10%	-1%	-18%	?	.
CCCc1ccc(Oc2cn[nH]c2-c2ccc(O)c(C)c2O)cc1	-6%	-4%	-4%	14µM*[quencher]	25µM*	0
COc1ccc(N2C(=O)CC(NNC(=O)c3ccco3)C2=O)cc1 (stereo not drawn)	-8%	-2%	0%	3%	-3%	.
CN(C)CCNC=C(C(=O)Nc1ccc(Cl)cc1Cl)C(=O)Nc1ccc(Cl)cc1Cl	10µM*	1%	-9%	?	3%	?
O=c1ccc(N=Nc2ccccc2)ccc1O	-3%	-2%	-4%	?	4.5µM*	.
COC(=O)c1sc(NC(=O)CSc2n[nH]c(N)n2)c(C(=O)OC)c1C	-4%	2%	-3%	-11%	-6%	.
CCCc1cc(=O)[nH]c(SCC(=O)Nc2ccc([N+](=O)[O-])cc2C#N)n1	5%	1%	-1%	?	14µM*	.
Cc1[nH]c2ccccc2c1/C=N/NC(=O)Nc1ccccc1	11%	9%	-3%	?	?	.
CCC(=O)Nc1cc(C(C)(C)C)ccc1C(C)=O	3%	-2%	-1%	1%	-1%	53
O=C(O)c1ccc2cc(-c3ccc(O)c(C45CC6CC(CC(C6)C4)C5)c3)ccc2c1	?	14%	-5%	?	28µM*	.
CNC(=O)COC(=O)[C@@H](Nc1ccc(S(=O)(=O)N2CCOCC2)cc1[N+](=O)[O-])C(C)C	2%	-2%[53 µM]	0%[53 µM]	3%	6%	-113*
O=c1cc(O)n(-c2ccccc2)c(=S)[nH]1	-10%	-5%	-1%	-7%	?	-100*
COc1ccc(CCNC(=O)CSc2cn(CCNC(=O)c3cccc(C(F)(F)F)c3)c3ccccc23)cc1OC	12%	5%	0%	?	-24%	.
O=C(Nc1ccc(OCC(F)(F)C(F)F)c(C(F)(F)F)c1)c1ccccc1O	25µM*	6%	1%	?	?	?
CC(C)(C)c1ccc(/C=N/NC(=O)Cc2c[nH]c3ccccc23)cc1	-14%	-17%	-4%	14µM*[quencher]	?	-23
CCOC(=O)c1ccc(NC(=O)Cn2cc(C(=O)c3cccs3)c3ccccc32)cc1	16µM*	2%	1%	?	-11%	.
Cc1ccc(C)c(NS(=O)(=O)c2ccc(OCC(=O)NCc3ccco3)cc2)c1	-4%	-9%	-2%	-7%	-2%	-90*
CC(=O)N1CCN(c2ccc([N+](=O)[O-])cc2)CC1	-10%	3%	-1%	10%[2.34 µM]	1%	.
Cn1cc(S(=O)(=O)N2CCCC2)cc1C(=O)Nc1ccc(C(F)(F)F)cc1	-13%	-10%	45µM*[quencher]	6%	-3%	.
CNC(=S)Nc1cccc(Cl)c1C	3%	-1%	-2%	-1%	-1%	.
O=C(/C=C/c1ccc(O)cc1)c1ccc(O)cc1O	8%	14%	-8%	?	10µM*	11
CC(C)(C)c1cc(NCc2ccccn2)n2ncc(-c3ccccc3)c2n1	11%	3%	1%	10µM*[quencher]	?	.
Cc1ccc(C)c(CN2C(=O)c3ccccc3S(=O)(=O)c3ccc(C(=O)N4CCOCC4)cc32)c1	2%	-30%	2.8µM*[quencher]	-25%	-12%	.
Cc1cc(C)c2c(=O)n(CC(=O)Nc3ccc(Cl)cc3)sc2n1	?	-2%	-7%	-27%	.	.
O=C(CSc1oc(-c2ccc(F)cc2)nc1S(=O)(=O)c1ccc(F)cc1)NCC1CCCO1 (stereo not drawn)	12%	2%	-3%	1%	-1%	246
O=C(CNc1cccc2ccccc12)c1ccc([N+](=O)[O-])cc1	?	1%	-1%	?	14µM*	-3
